Hits are enriched below; roughly 11% of the tested compounds scored in any of these assays.
G9a inh: blocks human histone lysine methyltransferase G9a; Q96KQ7; G9a H3K9 monomethylation, AlphaScreen, 2 h; Potency, µM (highest dose often 102 µM), for the others: top-dose activity, negative = inhibition, actives largely listed as inhibitors; 8.8% of 350,000 active; AID 504332; further: potency means the concentration at half of the fitted maximal effect; on the % scale 0 is the no-effect control and ±100 the full control effect; nearly all actives have a fitted effect of over 75% in size
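Chemiluminescent proximity detection of H3K9 monomethylation, read after 10 min bead incubation in the dark. Reaction: 20 nM G9a, 500 nM biotin-H3K9 peptide, 20 uM SAM cofactor, 2 h, room temperature, following 15 min enzyme-compound preincubation.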
HP1b chromo inh: HP1-beta chromodomain-methylated histone interaction inhibition | P83916 | AlphaScreen HP1-beta / biotin-H3K9me3 peptide binding | Potency, µM (highest dose often 114 µM), for the others: top-dose activity change, negative = inhibition, actives largely listed as inhibitors | 0.56% of 390,000 active | AID 540317; further: potency means the concentration at half of the fitted maximal effect; nearly all actives have a fitted effect of over 70% in size
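Compound inhibition of the preformed complex between 50 nM HP1-beta and 50 nM biotinylated H3K9me3 peptide was read by AlphaScreen. Buffer was PBS pH 7.4 with 0.01% Tween-20. Incubations ran 30 min at room temperature, with 10 ug/mL donor/acceptor beads.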
JMJD2A Tudor inh: JMJD2A Tudor domain (human) inhibition | AlphaScreen JMJD2A-Tudor / H3K4me3 peptide binding | Potency, µM (highest dose often 114 µM), for inactives: at the top dose activity change, negative = inhibition, usual class: inhibitors | 4.4% of 390,000 active | AID 504339; further: potency means the concentration at half of the fitted maximal effect; on the % scale 0 is the no-effect control and ±100 the full control effect; nearly all actives have a fitted effect of over 50% in size
Target sequence (O75164 whole entry, looked up, the tested form may be a part): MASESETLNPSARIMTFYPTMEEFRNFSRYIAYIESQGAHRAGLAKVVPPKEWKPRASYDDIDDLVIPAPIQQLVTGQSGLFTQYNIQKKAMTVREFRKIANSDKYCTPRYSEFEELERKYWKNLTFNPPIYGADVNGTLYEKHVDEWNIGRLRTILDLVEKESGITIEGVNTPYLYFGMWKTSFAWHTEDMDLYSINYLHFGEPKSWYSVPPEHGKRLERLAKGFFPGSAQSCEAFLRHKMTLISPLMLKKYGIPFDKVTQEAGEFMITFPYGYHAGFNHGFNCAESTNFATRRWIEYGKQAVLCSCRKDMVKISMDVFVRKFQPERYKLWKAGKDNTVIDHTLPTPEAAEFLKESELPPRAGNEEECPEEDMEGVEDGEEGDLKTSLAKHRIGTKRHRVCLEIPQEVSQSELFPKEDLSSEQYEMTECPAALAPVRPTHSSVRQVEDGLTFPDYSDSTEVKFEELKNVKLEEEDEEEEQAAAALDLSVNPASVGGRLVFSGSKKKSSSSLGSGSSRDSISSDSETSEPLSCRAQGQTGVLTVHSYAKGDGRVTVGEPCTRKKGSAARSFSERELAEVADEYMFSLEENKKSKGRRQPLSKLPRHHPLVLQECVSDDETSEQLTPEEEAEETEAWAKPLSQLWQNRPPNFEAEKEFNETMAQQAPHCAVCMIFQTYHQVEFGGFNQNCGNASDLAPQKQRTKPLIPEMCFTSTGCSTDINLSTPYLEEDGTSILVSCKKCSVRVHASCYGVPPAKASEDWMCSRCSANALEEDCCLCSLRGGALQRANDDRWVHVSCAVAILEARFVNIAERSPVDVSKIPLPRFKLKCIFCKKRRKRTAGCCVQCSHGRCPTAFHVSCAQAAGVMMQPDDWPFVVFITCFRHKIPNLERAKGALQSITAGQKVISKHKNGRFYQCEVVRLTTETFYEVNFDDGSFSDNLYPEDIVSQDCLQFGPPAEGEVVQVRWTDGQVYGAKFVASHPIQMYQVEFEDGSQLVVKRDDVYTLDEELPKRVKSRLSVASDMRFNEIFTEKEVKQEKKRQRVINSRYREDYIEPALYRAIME
BAZ2B block: blocks human BAZ2B; Q9UIF8; AlphaScreen BAZ2B-H3K14Ac peptide displacement; Potency, µM (doses to about 114 µM), inactives show at the highest dose activity change, negative = inhibition, most hits filed as inhibitors; 4.4% of 360,000 active; further: potency means the concentration at half of the fitted maximal effect; on the % scale 0 is the no-effect control and ±100 the full control effect; nearly all actives have a fitted effect of over 60% in size
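AlphaScreen displacement of biotin-H3(5-23)K14Ac peptide (50 nM final) from BAZ2B (50 nM final) in PBS pH 7.4, 0.01% Tween-20; complex preformed 30 min RT, then compounds (top 110 uM) 30 min RT, beads 20 min dark.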
PI5P4K alpha inh: inhibitors of human PI5P4K alpha. P48426. PI5P4Kalpha enzyme, ADP-Glo luminescence, 60 min; active compounds read low. max response, %. 1.2% of 330,000 active. AID 652105; active means max response of -50% or lower; inconclusive means between -30% and -50%; inactive means -30% or higher; further: value at the top dose of about 77 µM; on the % scale 0 is the no-effect control and ±100 the full control effect
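Human PI5P4Kalpha with substrate in 0.038 M HEPES pH 7.4, 0.28 mM EGTA, 0.1% CHAPS, 5% DMSO; reaction started with 5 microM ATP (final), 60 min at room temperature. ADP formed read by ADP-Glo luminescence.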
L3MBTL1 block: blocks human L3MBTL1 | Q9Y468 | AlphaScreen L3MBTL1–H3K9me1 peptide binding | Potency, µM (highest dose often 57.1 µM), for inactives: at the highest dose activity, negative = inhibition, hits mostly inhibitors | 0.66% of 230,000 active; further: potency means the concentration at half of the fitted maximal effect; on the % scale 0 is the no-effect control and ±100 the full control effect; nearly all actives have a fitted effect of over 60% in size
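L3MBTL1 50 nM + b-AHA-H3(1-15)K9me1 75 nM, 30 min RT; compound added, 30 min RT; streptavidin donor/Ni-chelate acceptor beads 10 ug/mL each final, 30 min RT dark; AlphaScreen read.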
Numbers without * were called inactive; ? = inconclusive; / = not tested or not shown; [ ] = another dose, or the depositor's remark. Unless noted, the call rests on the fitted dose curve; in most records, active means well fitted inhibition curve with a large enough effect; inconclusive means small, poorly fitted or top-dose-only effect; inactive means no such curve, though single readings can be large or run the other way.

SMILES | G9a inh | HP1b chromo inh | JMJD2A Tudor inh | BAZ2B block | PI5P4K alpha inh | L3MBTL1 block
COc1ccc(OC)c(NC(=O)c2ccc3nc(C(C)C)oc3c2)c1 | -4%[59 µM] | 23%[57 µM] | -2% | 0% | / | /
O=C(NCCCN1CCOCC1)c1cccc(S(=O)(=O)N2CCN(c3ccccc3)CC2)c1 | -40% | 8% | -19% | 4% | 7 | 4%
CCCCCSc1nc2c(c(=O)[nH]c(=O)n2C)n1C | 2% | 21% | -25% | -4% | -2 | /
Cc1ccc(NCC(=O)N/N=C/c2cccn2C)cc1 | / | -26% | ? | 40µM* | 4 | -14%
CC(=O)Nc1sc2c(c1C(c1cccc(Cl)c1)N1CCN(CCO)CC1)CCCC2 (centres undefined) | 50µM* | 4% | ? | ? | 0 | /
COc1ccccc1CNC(=O)COCc1cc(-c2cccs2)on1 | -15%[59 µM] | -6% | -17% | 3% | / | /
CCC1CCCCN1S(=O)(=O)c1ccc(NC(=O)c2nc(S(C)(=O)=O)ncc2Cl)cc1 (centres undefined) | 40µM* | -18%[57 µM] | -29% | -23%[57.1 µM] | -8 | /
Clc1ccccc1N1CCN(Cc2ccc(Br)o2)CC1 | / | -11% | 25µM* | / | 5 | /
CN1CCN(c2ncc3nc(-c4ccccc4)c(=O)n(C)c3n2)CC1 | 7%[0.501 µM] | / | / | / | / | /
CCCCNC(=S)N1CCN(c2ccccc2Cl)CC1 | 2% | 71% | 11%[57.1 µM] | 13% | 2 | /
Cn1cccc1/C=N/NC(=O)Cc1cccc2ccccc12 | ? | -12% | ? | 14µM* | 1 | /
CCCSc1nnc(Cc2cc(=O)[nH]c(=O)[nH]2)n1-c1cc(C)ccc1C | ? | 41% | 14µM* | -5% | 2 | 7%
O=C(Cc1ccc([N+](=O)[O-])cc1)c1c(O)cc(O)cc1O | 50µM* | 10% | -35% | -28% | -15 | -22%
Cc1nnc(SCC(=O)Nc2ccc(N3CCOCC3)cc2)o1 | 50µM* | 17% | -26% | 12% | 0 | -1%
COc1cccc(Nc2ncc3nc(-c4ccccc4)c(=O)n(Cc4cccs4)c3n2)c1 | -6%[0.501 µM] | / | / | / | / | /
CC(=O)c1ccc(N2CCN(S(=O)(=O)c3ccc4c5c3CC(=O)N5CC(C)S4)CC2)cc1 (centres undefined) | 45µM* | 17%[57 µM] | -18% | -21%[57.1 µM] | -13 | /
COc1ccc(N2CCN(S(=O)(=O)c3ccc4c(c3)CC(C)N4C(C)=O)CC2)cc1 (centres undefined) | ? | -1% | -18% | 1% | / | /
Clc1cc2c(c(Cn3cnc4ccccc43)c1)OCOC2 | 2%[59 µM] | 26% | -15% | 5% | -3 | -6%
c1ccc(CNc2ccc3ccccc3n2)nc1 | 11% | 8% | 8.9µM* | -5% | / | -4%
COc1ccc(CC(=O)N2CCN(C(=O)Cc3ccc(OC)c(OC)c3)CC2)cc1OC | / | / | / | / | 3 | /
NC(=S)N/N=C/c1coc2ccc(Cl)cc2c1=O | -23% | 33% | -10%[11.4 µM] | -17% | -11 | -1%
Cc1ccc(N2C(=O)NC(NS(=O)(=O)c3ccc(Cl)cc3)(C(F)(F)F)C2=O)cc1C (centres undefined) | -25%[59 µM] | 26% | -7% | -9% | / | /
O=C(C1=C(O)C(=O)N(CC2CCCO2)C1c1cccc(O)c1)c1ccco1 (centres undefined) | 45µM* | 16% | -3% | -1% | 6 | /
CCOc1ccc(S(=O)(=O)NCc2cccnc2)cc1NC(=O)c1ccccc1 | / | 26%[57 µM] | 1% | / | 4 | /
COc1cccc(CNC(=O)c2sc3nc4n(c(=O)c3c2C)CCC4)c1 | 13%[59 µM] | 51% | -17% | -20% | / | /
SMILES | G9a inh | HP1b chromo inh | JMJD2A Tudor inh | BAZ2B block | PI5P4K alpha inh | L3MBTL1 block
Fc1ccc(N2CCN(Cc3c[nH]c4ccccc34)CC2)cc1 | -10%[59 µM] | / | / | ? | / | ?
O=C1CCC(C(=O)N2CCc3c(Cl)cccc3C2)CN1CCCN1CCOCC1 (centres undefined) | 40µM* | 37% | -1% | -12% | -9 | /
CN(/N=C\c1ccc(O)c(O)c1)c1nc(-c2ccccc2)cc(-c2ccccc2)n1 | 40µM* | ? | ? | 40µM* | ? | -30%
Cc1ccc(NS(=O)(=O)c2cc([N+](=O)[O-])ccc2NNC(=S)Nc2cccc(Cl)c2)c(C)c1 | 16µM* | ? | ? | 20µM* | -67* | 25µM*
O=C1N=C(N2CCCC2)S/C1=C\c1ccccc1 | -8%[59 µM] | -16% | 56µM* | 13% | -4 | 4%
CSc1ccc(-c2sc(Nc3ccccc3)n[n+]2-c2ccc(F)cc2)cc1 | 50µM* | -7% | 56µM* | ? | ? | -4%
Cc1cccc(OCC(=O)NCC2(N3CCN(C)CC3)CCCCC2)c1 | -12%[59 µM] | 11% | -13% | -9% | / | /
CC(C)Oc1ccc(CNC(=O)C2CCCN(S(=O)(=O)c3ccc4c(ccn4C)c3)C2)cc1 (centres undefined) | 1%[59 µM] | 33%[57 µM] | -12% | 0% | / | /
COC(=O)Nc1ccc2c(c1)Nc1ccccc1CC2 | -12%[0.501 µM] | -1% | ? | ? | 5 | 0%[2.29 µM]
O=C(CSc1ccc2nnc(-c3ccc(Cl)cc3)n2n1)N1CCCc2ccccc21 | 32µM* | 25% | -21% | 27% | -4 | 28%
N#Cc1nc(Nc2ccc(-c3ccccc3)cc2)nc(NC2CCCC2)n1 | / | / | -21% | / | / | /
O=C(Nc1ccccc1C(=O)O)c1cccc(NC(=O)c2ccc(Br)o2)c1 | 18µM* | 11% | -30% | -1% | ? | -6%
COC(=O)c1ccc(/C=N/Nc2nc(-c3ccc(C)cc3)cs2)cc1 | 79µM* | 32% | -11% | -5% | -6 | 11%
COC(=O)C1=C(C)N(Cc2ccccc2)C(=NCc2ccc(OC)cc2)N[C@H]1c1cccc(F)c1 | 79µM* | 0% | ? | ? | -5 | -7%
O=C(N/N=C/C=C/c1ccccc1[N+](=O)[O-])c1cc(-c2ccccc2)n[nH]1 | ? | 29% | -34% | ? | -11 | -14%
COc1ccccc1C1C(C(C)=O)=C(O)C(=O)N1CCc1ccccc1 (centres undefined) | 45µM* | 43% | -22%[57.1 µM] | -38% | 0 | 4%
Cn1cc(S(=O)(=O)N2CCCC2)cc1C(=O)Nc1ccc(C(F)(F)F)cc1 | -41%[59 µM] | 7% | -19% | ? | / | /
CSc1ccc(-c2nc3cnccn3c2Nc2ccc3c(c2)OCO3)cc1 | 45µM* | 45µM* | ? | 11µM* | 2 | /
